About 2,000 (36%) of roughly 5,500 compounds were called active. About 18% were inconclusive and are not listed. No stated cut-off is given here; in the data, active means normalized growth mostly below about 0.91 (no sharp cut-off); inconclusive means no clear call, values can overlap the other calls; inactive means mostly above about 0.92. The list shows a part of the results.
Assay: chemical genetic growth profiling, strain panel (AID 1159580);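 further: tested at 20 µM; growth read once vehicle control cultures reached saturation at 30 °C; 1 = growth at the plate median or of vehicle wells; lower values mean less growth of the strain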
Conditions: S. cerevisiae deletion strains, growth OD
[1] = locus YDR150W, strain NUM1, active compounds read low
[2] = locus YGR078C, strain PAC10, active compounds read low
[3] = locus YMR263W, strain SAP30, active compounds read low
[4] = locus YNL322C, strain KRE1, active compounds read low
[5] = locus YPL241C, strain CIN2, active compounds read low

Measured: normalized growth

COc1ccc(S(=O)(=O)Nc2cc(C)c(C)cc2[N+](=O)[O-])c(OC)c1
inactive: locus YAL013W, strain DEP1, active compounds read low 1.01 | locus YBR229C, strain ROT2, active compounds read low 1 | locus YCL061C, strain MRC1, active compounds read low 1 | locus YDL101C, strain DUN1, active compounds read low 1.01 | [1] 0.885 | locus YEL061C, strain CIN8, active compounds read low 1.01 | [2] 0.995 | locus YGR229C, strain SMI1, active compounds read low 1.01 | locus YHR030C, strain SLT2, active compounds read low 0.991 | locus YHR087W, strain rtc3, active compounds read low 1 | locus YJR043C, strain POL32, active compounds read low 1 | locus YJR075W, strain HOC1, active compounds read low 1.01 | locus YKL190W, strain CNB1, active compounds read low 1.02 | locus YLR039C, strain RIC1, active compounds read low 0.968 | locus YLR058C, strain SHM2 (second series), active compounds read low 1 | locus YLR085C, strain ARP6, active compounds read low 1.04 | locus YLR262C, strain YPT6, active compounds read low 0.967 | locus YML094W, strain GIM5, active compounds read low 0.983 | locus YMR219W, strain ESC1, active compounds read low 0.999 | [3] 0.973 | locus YNL128W, strain TEP1, active compounds read low 1.02 | locus YNL153C, strain GIM3, active compounds read low 1.02 | locus YNL298W, strain CLA4 (second series), active compounds read low 1.04 | [4] 0.989 | locus YNR030W, strain Alg12, active compounds read low 0.998 | locus YPL055C, strain LGE1, active compounds read low 0.889 | [5] 1.03 | locus YPR135W, strain CTF4, active compounds read low 0.946

Ic1ccccc1CNC1C2CCN(CC2)C1C(c1ccccc1)c1ccccc1 (configuration not stated)
inactive: locus YAL040C, strain CLN3, active compounds read low 0.998 | locus YCL061C, strain MRC1 (second series), active compounds read low 0.984 | [1] 0.996 | locus YDR363W, strain ESC2, active compounds read low 0.977 | locus YER002W, strain NOP16, active compounds read low 1.05 | [2] 1 | [3] 0.998 | locus YMR307W, strain GAS1, active compounds read low 0.989 | locus YNL175C, strain NOP13, active compounds read low 1.05 | locus YNL197C, strain WHI3, active compounds read low 1.07 | locus YNL224C, strain SQS1, active compounds read low 1.05 | [4] 1 | locus YOR083W, strain WHI5 (second series), active compounds read low 1.05 | [5] 0.998

— PubChem BioAssay AID1159580 (chemical genetic matrix, 2015)
